The text below walks through data of the supplement of paper PMC9801561.

± gives the standard deviation of the averaged measurements.

One test has as its system Escherichia coli Nissle 1917. The test can be described thus: area under OmniLog respiration curve over 48 h (OmniLog units x h); higher = more growth / nutrient utilisation; extreme values may be limits of the assay. Conditions: nutrient role: C-Source, amino acid; incubation: 48 h, 37 °C.
As to `NCC(=O)N1CCC[C@H]1C(=O)O`, the “area under OmniLog respiration curve” value is 7860 ± 920. On the same count and under the same terms, under `N[C@H](CO)C(=O)O` [D-Serine] stands 9490 ± 1100; under `C[C@H](N)C(=O)NCC(=O)O`, 7280 ± 620; under `NC(=O)CC[C@H](N)C(=O)O` [L-Glutamine], 8360 ± 610. The same measure, in the same setting: then `CC(C)[C@H](N)C(=O)O` [L-Valine], with 5.38 ± 1.1.

The same test, now with this note: nutrient role: C-Source, carbohydrate; incubation: 48 h, 37 °C.
For the molecule `OC[C@H]1OC(O)[C@H](O)[C@@H](O)[C@H]1O` (stereo partly drawn) [D-Galactose], the “area under OmniLog respiration curve” value was 7350 ± 520.

With `OC[C@@H](O)[C@@H](O)[C@H](O)[C@H](O)CO` [D-Mannitol], the “area under OmniLog respiration curve” value worked out at 7850 ± 650.

For `OC[C@H]1O[C@H](O[C@H]2O[C@H](CO)[C@@H](O)[C@H](O)[C@H]2O)[C@H](O)[C@@H](O)[C@@H]1O` [D-Trehalose], the “area under OmniLog respiration curve” value came out at 8920 ± 460. For the molecule `OCC(O)CO` [Glycerol], the “area under OmniLog respiration curve” value came out at 7310 ± 730. In the case of `OC[C@H]1O[C@@H](O[C@H]2[C@H](O)[C@@H](O)[C@@H](O)O[C@@H]2CO)[C@H](O)[C@@H](O)[C@H]1O` [a-D-Lactose], the “area under OmniLog respiration curve” value stood at 7580 ± 630.

Turning to `OC[C@@H](O)[C@@H](O[C@@H]1O[C@H](CO)[C@H](O)[C@H](O)[C@H]1O)[C@H](O)[C@@H](O)CO` [D-Lactitol], the “area under OmniLog respiration curve” value stood at 5600 ± 540. Turning to `CC1OC(O)C(O)C(O)C1O` [L-Fucose], the “area under OmniLog respiration curve” value amounted to 7650 ± 700. Same read-out and setting: then `O[C@@H]1[C@@H](O)[C@@H](O)CO[C@H]1O` [L-Arabinose], with 8240 ± 430; and `OCC1OC(OC2C(CO)OC(O)C(O)C2O)C(O)C(O)C1O` [D-Cellobiose], with 963 ± 760; and `OC[C@H]1O[C@@](CO)(O[C@H]2O[C@H](CO)[C@@H](O)[C@H](O)[C@H]2O)[C@@H](O)[C@@H]1O` [Sucrose], with 634 ± 420. Same read-out and setting: under `OC[C@H]1O[C@@H](Oc2ccc(O)cc2)[C@H](O)[C@@H](O)[C@@H]1O` [Arbutin] stands 4.72.
